Data reported in ChEMBL document CHEMBL4808148, “HDAC6 screening dataset using tau-based substrate in an enzymatic assay yields selective inhibitors and activators” (2021).
Among all 5,600 compounds or so, about 390 (7%) showed an effect of 50% or more. This is one part of a sample in which strong results are shown more often than they occur.

Columns and labels:
[1] = biological target: T1, Protein deacetylase HDAC6 (Homo sapiens) (UniProt Q9UBN7); settings: at 10 µM
T1 sequence (whole entry): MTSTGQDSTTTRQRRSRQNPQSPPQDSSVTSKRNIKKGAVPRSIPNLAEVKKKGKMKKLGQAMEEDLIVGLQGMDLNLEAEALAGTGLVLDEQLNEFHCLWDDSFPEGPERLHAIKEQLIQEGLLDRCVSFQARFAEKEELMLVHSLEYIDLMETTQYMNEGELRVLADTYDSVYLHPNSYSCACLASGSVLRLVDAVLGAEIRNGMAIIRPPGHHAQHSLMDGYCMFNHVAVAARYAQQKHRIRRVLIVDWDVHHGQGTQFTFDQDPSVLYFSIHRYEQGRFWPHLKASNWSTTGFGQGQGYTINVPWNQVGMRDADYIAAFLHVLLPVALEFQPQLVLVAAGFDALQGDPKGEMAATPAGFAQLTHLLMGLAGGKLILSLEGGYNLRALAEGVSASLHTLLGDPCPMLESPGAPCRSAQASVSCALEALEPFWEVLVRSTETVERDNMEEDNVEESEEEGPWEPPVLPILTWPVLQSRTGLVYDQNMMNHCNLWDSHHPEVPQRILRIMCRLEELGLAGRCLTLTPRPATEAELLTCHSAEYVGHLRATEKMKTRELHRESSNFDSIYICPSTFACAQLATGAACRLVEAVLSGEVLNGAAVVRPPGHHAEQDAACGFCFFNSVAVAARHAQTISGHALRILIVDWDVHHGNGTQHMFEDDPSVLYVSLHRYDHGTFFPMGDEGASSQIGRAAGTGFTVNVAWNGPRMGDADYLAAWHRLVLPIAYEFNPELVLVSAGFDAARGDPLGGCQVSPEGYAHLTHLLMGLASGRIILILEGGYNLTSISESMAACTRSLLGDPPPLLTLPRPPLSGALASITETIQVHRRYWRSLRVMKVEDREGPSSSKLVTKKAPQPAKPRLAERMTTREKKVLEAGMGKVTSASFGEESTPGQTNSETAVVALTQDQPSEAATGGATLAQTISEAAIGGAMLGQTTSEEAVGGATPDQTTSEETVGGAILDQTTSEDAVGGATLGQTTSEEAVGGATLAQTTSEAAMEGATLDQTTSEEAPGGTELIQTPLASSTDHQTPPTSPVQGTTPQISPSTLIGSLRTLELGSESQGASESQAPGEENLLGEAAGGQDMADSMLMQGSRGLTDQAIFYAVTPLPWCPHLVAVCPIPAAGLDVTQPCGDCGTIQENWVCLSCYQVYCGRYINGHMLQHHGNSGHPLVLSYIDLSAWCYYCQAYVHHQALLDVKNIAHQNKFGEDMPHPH

[2] = biological target: Protein deacetylase HDAC6 (Homo sapiens) (UniProt Q9UBN7); settings: at 10 µM; remark: listed apart in the source

Compound | inhibition [1] [%] | inhibition [2] [%]
O=C1Nc2ccccc2/C1=C1/Nc2ccccc2C1=O | 60.6 | –
COc1cccc([C@@H](C)NCCCc2ccccc2Cl)c1 | 2.6 | –
COc1ccc2c(c1)N(C[C@H](C)CN(C)C)c1ccccc1S2 | 14.6 | –
O=C(O)c1nc(=O)[nH]c(=O)[nH]1 | -2.71 | –
COc1cc(O)c2c(c1)C(=O)c1cc(C)cc(O)c1C2=O | 24.3 | –
N#Cc1cc(F)cc(-c2nc(-c3ccc(F)cn3)no2)c1 | 83.6 | –
COC(=O)c1csc(C(=O)c2c[nH]c3ccccc23)n1 | 47.6 | –
COCCNC(=O)Cn1cnc([N+](=O)[O-])n1 | 6.28 | –
Cc1ccsc1/C=C/C1=NCCCN1C | 1.45 | –
CC12CCC(C(=O)N(CCCCN3CCN(c4ccccn4)CC3)C1=O)C2(C)C (stereo not drawn) | 4.93 | –
NC(=O)c1cccnc1 | 2.11 | –
CC(=O)O[C@]1(C(C)=O)CC[C@H]2[C@@H]3CCC4=CC(=O)CCC4=C3[C@@H](c3ccc(N(C)C)cc3)C[C@@]21C | 7.8 | –
OCc1ccc(-c2ccc(-c3ccc(CO)s3)o2)s1 | 102 | –
CC(C)c1cc(-c2n[nH]c(=O)n2-c2ccc3c(ccn3C)c2)c(O)cc1O | 29.4 | –
CCCCOCCOc1nc(-c2ccc(C(=O)O)c(F)c2)sc1C | 3.39 | –
O=C(O)C1(c2ccc(-c3ccc(Cl)c(Cl)c3)c(F)c2)CC1 | 33.4 | –
CC(CCCCC(=O)Nc1ccc(C(F)(F)F)cc1)NCCc1c[nH]cn1 (stereo not drawn) | 3.94 | –
c1ccc2c(c1)CCC[C@H]2Nc1nc2ccccc2[nH]1 | 96.9 | –
Cc1ccc(Nc2ncc3c(n2)N(C)C(=O)N(c2cc(NC(=O)c4cccc(C(F)(F)F)c4)ccc2C)C3)cn1 | 2.43 | –
N[C@@H](Cc1cc(-c2ccc(Cl)cc2Cl)cc(CP(=O)(O)O)c1O)C(=O)O | 4.67 | –
COC(=O)Nc1ccc2[nH]cc(CCNC(C)=O)c2c1 | 44.5 | –
Nc1ccc(C(=O)NCC(=O)O)cc1 | 6.74 | –

Compound | inhibition [1] [%] | inhibition [2] [%]
Cc1ccc(S(=O)(=O)NC2c3ccccc3Oc3ccccc32)cc1 | 0.27 | –
COc1ccc([C@@H]2CC(=O)c3c(O)cc(O)cc3O2)cc1O | 94.9 | –
CN(C)CCC1(c2ccc(Cl)cc2)Cc2ccccc2C(=O)O1 (racemic) | 3.8 | –
CN(C)CCOc1cc(-c2cn[nH]c2)ccc1NC(=O)C1COc2ccccc2O1 (stereo not drawn) | 55.4 | –
CC(C)C[C@H](NC(=O)[C@H](CCc1ccccc1)NC(=O)CN1CCOCC1)C(=O)N[C@@H](Cc1ccccc1)C(=O)N[C@@H](CC(C)C)C(=O)[C@@]1(C)CO1 | 0.65 | –
CC(C)c1onc(-c2c(Cl)cccc2Cl)c1COc1ccc(/C=C/c2cccc(C(=O)O)c2)c(Cl)c1 | 3.22 | –
FC(F)(F)c1cc(NC(=S)Nc2ccc(Br)cc2-c2nnn[nH]2)cc(C(F)(F)F)c1 | 74.5 | –
CC(C)(Sc1ccc(CCN(CCCCC2CCCCC2)C(=O)NC2CCCCC2)cc1)C(=O)O | 10.4 | –
CS(=O)(=O)Nc1ccc([N+](=O)[O-])cc1Oc1ccccc1 | 1.72 | –
CCCCC1(COC(=O)CCC(=O)O)C(=O)N(c2ccccc2)N(c2ccccc2)C1=O | 37.6 | –
O=C(O)C(=O)Cc1c[nH]c2ccccc12 | 20.3 | –
COc1ccc2nc(NC(=O)Nc3ccccc3)sc2c1 | 109 | –
C=C1/C(=C\C=C2/CCC[C@]3(C)[C@@H]([C@H](C)CCCC(C)C)CC[C@@H]23)C[C@@H](O)C[C@@H]1O | -2.44 | –
C=CC(=O)Nc1cccc(Oc2nc(Nc3ccc(N4CCN(C)CC4)cc3)nc3ccsc23)c1 | 14.3 | –
COc1ccc2[nH]c(-c3ccccc3)c(CCNC(C)=O)c2c1 | 9.99 | –
O=C1c2c(O)cccc2Cc2cccc(O)c21 | 3.84 | –
CCCCCCCC[N+](C)(C)Cc1ccccc1 | -8.69 | –
COC1=C2C[C@@H](C)C[C@H](OC)[C@H](O)[C@@H](C)/C=C(\C)[C@H](OC(N)=O)[C@@H](OC)/C=C\C=C(/C)C(=O)NC(=CC1=O)C2=O | 19.3 | –
O=C(CCCc1ccc(-c2ccccc2F)cc1)Nc1ccc(O)cc1 | 24 | –
NCCC(Oc1ccc(C(F)(F)F)cc1)c1ccccc1 (stereo not drawn) | 1.38 | –
CCn1cc(C(=O)O)c(=O)c2ccc(-c3ccncc3)cc21 | 30.6 | –
N[C@H]1C[C@@H]1c1ccc(-c2cccc(O)c2)cc1 | 77.4 | –

Compound | inhibition [1] [%] | inhibition [2] [%]
CCOc1cc2ncc(C#N)c(Nc3ccc(OCc4cccc(F)c4)c(Cl)c3)c2cc1NC(=O)/C=C/CN(C)C | -4.4 | –
O=C1NC(=O)/C(=C/c2ccc(-c3ccc(F)cc3O)o2)S1 | 90.4 | –
Clc1ccc(CCCOCCCN2CCCCC2)cc1 | 4.84 | –
CC1OC1P(=O)(O)O (stereo not drawn) | -9.26 | –
NS(=O)(=O)C#Cc1ccccc1 | -0.7 | –
CN[C@@H](C)[C@H]1[C@H](O)C[C@@]2(C)[C@@H]3CC[C@H]4C(C)(C)[C@@H](NC)CC[C@@]45C[C@@]35CC[C@]12C | -3.38 | –
O=[N+]([O-])c1cc([N+](=O)[O-])c(/C=C/c2ccc(Cl)c(Cl)c2)cc1/C=C/c1ccc(Cl)c(Cl)c1 | 7.35 | –
CC(C(=O)O)c1ccc(C(=O)c2cccs2)cc1 (stereo not drawn) | -7.49 | –
N#C/C(=C\c1ccc(O)c(O)c1)C(=O)NCCCc1ccccc1 | 88.2 | –
C=C[C@@](C)(/C=C/c1ccc(O)cc1)CCC=C(C)C | 38.3 | –
Cc1ccc(F)cc1C(=O)Nc1ccc(C(=O)N2Cc3cccn3Cc3ccccc32)c(Cl)c1 | -1.78 | –
Nc1cc(F)ccc1NC(=O)/C=C/c1cnn(C/C=C/c2ccccc2)c1 | 12.4 | –
Cc1ccc(-n2sc(=O)n(Cc3ccc(F)cc3)c2=O)cc1 | 41.5 | –
COC(=O)c1cnn(-c2ccc(F)cc2F)c1/C=N/NC(=S)NC(C)(C)C | 0.12 | –
CCCn1c(=O)c2nc(-c3ccccc3)[nH]c2n(CCC)c1=O | -5.2 | –
CCCCN1CC(O)C(O)C(O)C1CO (stereo not drawn) | -6.7 | –
Cn1c(-c2ccccc2)nnc1S(C)(=O)=O | 36 | –
COc1nccc(-c2c(-c3ccc(F)cc3)ncn2[C@H]2CC[C@H](O)CC2)n1 | -0.9 | –
Cc1ccc(NC2=CC(=O)c3sc(C)nc3C2=O)cc1 | 53.2 | –
COc1cc(C=O)ccc1O | -4.44 | –
CCc1cc(-c2[nH]nc(C)c2-c2ccc3c(c2)OCCO3)c(O)cc1O | 8.29 | –
O=C(Cn1ccnc1[N+](=O)[O-])NCc1ccccc1 | 32.3 | –

Compound | inhibition [1] [%] | inhibition [2] [%]
CCc1ccc(OCc2ccccc2C(=O)Nc2ccc3nc(C)cc(N)c3c2)cc1 | 80.4 | –
NC(=O)C1=CN([C@@H]2O[C@H](COP(=O)(O)OP(=O)(O)OC[C@H]3O[C@@H](n4cnc5c(N)ncnc54)[C@H](OP(=O)(O)O)[C@@H]3O)[C@@H](O)[C@H]2O)C=CC1 | 28.1 | –
C[N+](C)(C)NCCC(=O)[O-] | 17.8 | –
EUK 134, CHEMBL5308416 | – | 33.1
Cc1nc2ccc(Oc3ccc(F)cc3)cc2c(=O)n1C[C@H]1CCCN(C(C)C)C1 | 7.87 | –
CCCCC/N=c1/ccn(Cc2ccccc2)c2ccccc12 | -3.26 | –
CN[C@H](C(=O)N[C@H](C(=O)N(C)[C@H](/C=C(\C)C(=O)O)C(C)C)C(C)(C)C)C(C)(C)c1ccccc1 | -3.5 | –
CCCCCCCCCCCCCCCCCCO | 10.8 | –
c1ccc2[nH]c(-c3cscn3)nc2c1 | 97.3 | –
Cc1noc(-c2ccc(-c3ccc(CC(=O)O)cc3)cc2)c1NC(=O)O[C@H](C)c1ccccc1 | 15.4 | –
CCN(c1cc(C#CCN2CCOCC2)cc(C(=O)NCc2c(C)cc(C)[nH]c2=O)c1C)[C@H]1CC[C@H](N(C)CCOC)CC1 | -8.25 | –
OCCN1CCN(CC/C=C2/c3ccccc3Sc3ccc(Cl)cc32)CC1 | 89.6 | –
CNC(=O)c1ccc2cc(C3(O)CCn4cncc43)ccc2c1 (stereo not drawn) | 25.9 | –
CNCC(=O)O | 15.9 | –
C[C@H]1CN(C[C@H](Cc2ccccc2)C(=O)NCC(=O)O)CC[C@@]1(C)c1cccc(O)c1 | 72.7 | –
COc1cccc(-c2cc(NCc3ccc4c(c3)OCO4)nc(N)n2)c1 | 68.7 | –
CC[C@H](CO)Nc1nc(NCc2ccc(-c3ccccn3)cc2)c2ncn(C(C)C)c2n1 | 22.9 | –
C(#Cc1nc2ncccc2nc1OCCN1CCCC1)c1ccccc1 | 30.5 | –
COc1cc(N)c(Cl)cc1C(=O)CCC1CCN(CCNS(C)(=O)=O)CC1 | -6.48 | –
CCC(c1ccccc1)c1c(O)c2ccccc2oc1=O (stereo not drawn) | 16.2 | –
CC(C)[C@H]1c2ccc(F)cc2CC[C@@]1(CCN(C)CCCc1nc2ccccc2[nH]1)OC(=O)C1CC1 | 15.1 | –
CCc1cccc(CC)c1NC(=O)c1nn(C)c2c1CCc1cnc(Nc3ccc(C(=O)NC4CCN(C)CC4)cc3OC(F)(F)F)nc1-2 | -2.89 | –

Compound | inhibition [1] [%] | inhibition [2] [%]
Cn1ccc2cc3c(cc21)CCN3C(=O)Nc1cccnc1 | 100 | –
COc1cccc(/C=N/C=N/c2cccc(OC)c2)c1 | 99.8 | –
CSc1ccc(OCc2ncc([N+](=O)[O-])n2C)cc1 | 57.1 | –
NC(=O)OCC(O)COc1ccc(Cl)cc1 (stereo not drawn) | 47.1 | –
CN1CCc2cccc3c2[C@H]1Cc1ccc(O)c(O)c1-3 | -6.04 | –
Cc1cc(O)c2c(c1)C(=O)c1cccc(O)c1C2=O | 82.4 | –
CC(C)COc1ccc(CNC(=O)N(Cc2ccc(F)cc2)C2CCN(C)CC2)cc1 | -8.99 | –
Cc1c(C)c2c(c(C)c1O)CCC(C)(C)O2 | 20.7 | –
Cc1c(CC(C)(C)C(=O)O)n(Cc2ccc(Cl)cc2)c2ccc(F)cc12 | 3.54 | –
Nc1ccc(O)c(C(=O)O)c1 | 0.62 | –
FC(F)(F)c1cccc(-c2noc(-c3cc(-c4ccccc4)c(C(F)(F)F)s3)n2)c1 | 18.5 | –
COc1ccc(COc2ccc(CC#N)cc2)cc1 | 28.5 | –
O=C1c2ccc(Nc3ccc(F)cc3F)cc2CCc2ccc(OC[C@H](O)CO)cc21 | 24.2 | –
CC(=O)OCC(=O)[C@@]1(O)CC[C@H]2[C@@H]3CCC4=CC(=O)C=C[C@]4(C)[C@@]3(F)[C@@H](O)C[C@@]21C | 39.3 | –
Nc1sc2c(c1C(=O)c1ccc(Cl)cc1)CCCC2 | 31.2 | –
O=C(/C=C/C=C/c1ccc2c(c1)OCO2)N1CCCCC1 | 115 | –
CS(=O)(=O)c1ccc([C@@H](CC2CCCC2)C(=O)Nc2nccs2)cc1 | -9.75 | –
Cc1noc2c1-c1ccccc1C(c1ccc(Cl)cc1)=N[C@H]2CC(N)=O | 43.6 | –
O=C(NC1CCN(Cc2ccccc2)CC1)c1ccc(I)cc1 | 21.3 | –
N[C@@H]1CCN(O)C1=O | 19.6 | –
